High-throughput results: PubChem BioAssay, several laboratories
rCAG RNA binder – binders of r(CAG) RNA repeats, primary screen, biochemical, fluorescence; r(CAG) RNA repeat, TO-PRO-1 dye displacement fluorescence; inhibition, % at 3 µM; hit rate 1.3% among 370,000; AID 651821, 2012;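 active = inhibition above the plate cutoff, the mean of all test compounds on that plate plus 3 SD, cut at about 35% in these data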;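 note: higher means more dye released from RNA so lower well fluorescence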
NadD inh – inhibitors of S. aureus NadD, primary screen, biochemical, colorimetric, uHTS; purified NadD enzyme, colorimetric absorbance read-out; inhibition, % at 20 µM; hit rate 0.78% among 360,000; in the data active = inhibition above about 26%
MsrA act – bovine MsrA enzyme activators, primary screen, biochemical, absorbance, HTS; purified bovine MsrA, absorbance read-out; activation, % at 10.6 µM; hit rate 0.3% among 360,000; Methionine sulfoxide reductase A (Bos taurus); in the data active = activation above about 7.5%
MsrA inh – bovine MsrA enzyme inhibitors, primary screen, biochemical, absorbance, HTS; hit rate 0.75% among 360,000; purified bovine MsrA, absorbance read-out; AID 651718, 2012; inhibition, % at 15.5 µM; in the data active = inhibition above about 4.5%
Hits are given with their value. An excerpt weighted towards active compounds, which were near 2.7% of everything screened.

How did CCc1nc2ccc(C(=O)Nc3ccc(C(N)=O)cc3)cn2c1N(CCC(C)C)CCN(C)C do in these assays?
rCAG RNA binder: inactive; NadD inh: inactive; MsrA act: inactive; MsrA inh: inactive

How did O=c1[nH]c(/C=C\c2ccc(O)c(Cl)c2)nc(O)c1[N+](=O)[O-] do in these assays?
rCAG RNA binder: inactive; NadD inh: inactive; MsrA act: inactive; MsrA inh: 4.6

Results for CC(C)(C)CNC(=O)C1(C)CCN1C(=O)Cc1ccc(-c2ccccc2)cc1 (centres undefined) ?
rCAG RNA binder: inactive; NadD inh: inactive; MsrA act: inactive; MsrA inh: inactive

What do the screens show for `CCN(CC)c1nc(C#N)cc(-c2ccc(OC)cc2)n1`?
rCAG RNA binder: inactive; NadD inh: inactive; MsrA act: inactive; MsrA inh: 8.0

Results for CCn1cnc2cc(NS(=O)(=O)c3ccc(C)cc3)ccc21 ?
rCAG RNA binder: inactive; NadD inh: inactive; MsrA act: inactive; MsrA inh: inactive

What do the screens show for `COc1ccc(-c2cc(C#N)nc(Cl)n2)cc1`?
rCAG RNA binder: inactive; NadD inh: inactive; MsrA act: inactive; MsrA inh: 5.1

How did COc1ccc(S[C@]2(C(=O)N(C)C)CC(=O)N(c3ccccc3)[C@@H]2c2ccc(OC)cc2)cc1 do in these assays?
rCAG RNA binder: inactive

How did CN([C@@H](Cc1ccc(OS(=O)(=O)c2cccc3cnccc23)cc1)C(=O)N1CCN(c2ccccc2)CC1)S(=O)(=O)c1cccc2cnccc12 do in these assays?
NadD inh: 32; MsrA act: inactive

Results for Cc1cc(NC(=O)/C=C/c2ccco2)ccc1NC(=O)c1ccccc1 ?
rCAG RNA binder: inactive; NadD inh: inactive; MsrA act: inactive; MsrA inh: inactive

How did CC(CCCN1CCCC1)Nc1ccnc2cc(Cl)ccc12 (centres undefined) do in these assays?
rCAG RNA binder: inactive; NadD inh: inactive; MsrA act: inactive; MsrA inh: 4.8

What do the screens show for `CCOC(=O)N1CCN(S(=O)(=O)c2ccc(C(=O)NNc3nc4c(C)cccc4s3)cc2)CC1`?
rCAG RNA binder: 76; NadD inh: inactive; MsrA act: inactive; MsrA inh: inactive

What do the screens show for `CCOc1ccc(NC(=O)c2cc(SC)ccc2Cl)cc1`?
rCAG RNA binder: inactive; NadD inh: inactive; MsrA act: inactive; MsrA inh: inactive

How did CC1=CC(=O)Nc2ccccc2S1 do in these assays?
rCAG RNA binder: inactive; NadD inh: inactive; MsrA act: inactive; MsrA inh: inactive

What do the screens show for `O=C1c2cccc3c(N4CCCCC4)ccc(c23)C(=O)N1c1ccccn1`?
rCAG RNA binder: inactive; NadD inh: inactive; MsrA act: inactive; MsrA inh: inactive

How did CC(=O)c1cccc(NC(=O)Nc2ccccc2)c1 do in these assays?
rCAG RNA binder: inactive; NadD inh: inactive; MsrA act: inactive; MsrA inh: inactive

How did CN(C)S(=O)(=O)c1ccc(/C(O)=C2/C(=O)C(=O)N(CCN3CCCCC3)C2c2cccnc2)cc1 (centres undefined) do in these assays?
rCAG RNA binder: inactive; NadD inh: inactive; MsrA act: inactive; MsrA inh: 4.9

How did CC(C)(C)c1ccc(/C=N/Nc2cccc(C(=O)O)c2)cc1 do in these assays?
rCAG RNA binder: inactive; NadD inh: inactive; MsrA act: inactive; MsrA inh: inactive

What do the screens show for `COc1ccc(S(=O)(=O)NCCC(=O)NC2CCCCC2C)cc1[N+](=O)[O-]` (centres undefined)?
rCAG RNA binder: inactive; NadD inh: inactive; MsrA act: inactive; MsrA inh: inactive

Results for CC1=NN(c2nc3ccccc3[nH]2)C(=O)C1Cc1ccccc1 (centres undefined) ?
NadD inh: inactive; MsrA act: inactive

Results for CC(=O)N1c2ccc(S(=O)(=O)NCCc3ccc(S(N)(=O)=O)cc3)cc2CC1C (centres undefined) ?
rCAG RNA binder: inactive; NadD inh: inactive; MsrA act: inactive; MsrA inh: inactive

Results for Cc1cc(C)c(S(=O)(=O)N2CCN(C(=O)c3cc(=O)[nH]c4ccccc34)CC2)c(C)c1 ?
rCAG RNA binder: inactive; NadD inh: inactive; MsrA act: inactive; MsrA inh: inactive

What do the screens show for `CC(C)CN1CN2Cc3ccccc3C2CS1(=O)=O` (centres undefined)?
rCAG RNA binder: inactive

What do the screens show for `CC(NC(=O)NC(=O)c1cccc(Cl)c1)c1ccccc1` (centres undefined)?
rCAG RNA binder: inactive; NadD inh: inactive; MsrA act: inactive; MsrA inh: inactive

What do the screens show for `O=C(CCCl)N1CCN(c2nc(-c3ccccc3)cs2)CC1`?
rCAG RNA binder: inactive; NadD inh: inactive; MsrA act: inactive; MsrA inh: inactive

What do the screens show for `CCOC(=O)C1CCCN(C(=O)c2ccc(Cl)c(S(=O)(=O)N3CCCCC3)c2)C1` (centres undefined)?
rCAG RNA binder: inactive; NadD inh: inactive; MsrA act: inactive; MsrA inh: inactive

What do the screens show for `CC(=O)c1c(C)oc2ccc(NS(=O)(=O)c3ccc(C)cc3)cc12`?
rCAG RNA binder: inactive; NadD inh: inactive; MsrA act: inactive; MsrA inh: inactive

How did CCOc1c(Cl)cc(C(=O)Nc2ccccc2C(=O)O)cc1Cl do in these assays?
rCAG RNA binder: 51; NadD inh: inactive; MsrA act: inactive; MsrA inh: inactive

Results for Cc1ccc(NC(=O)c2cc(NC(=O)C3CC=CCC3C(=O)O)ccc2N2CCOCC2)cc1Cl (centres undefined) ?
rCAG RNA binder: 34.6; NadD inh: inactive; MsrA act: inactive; MsrA inh: inactive

How did Cc1ccsc1C(=O)N1CCC1(C)C(=O)NCC(C)(C)C (centres undefined) do in these assays?
rCAG RNA binder: inactive; NadD inh: inactive; MsrA act: inactive; MsrA inh: inactive

What do the screens show for `CCc1nc(N[C@@H](Cc2c[nH]c3ccccc23)C(=O)O)c2oc3ccccc3c2n1`?
rCAG RNA binder: 36.5; NadD inh: inactive; MsrA act: inactive; MsrA inh: inactive

What do the screens show for `Cc1[nH]c2ccccc2c1CCNC(=O)c1ccc2c(c1[N+](=O)[O-])C(=O)c1ccccc1C2=O`?
rCAG RNA binder: inactive; NadD inh: 40.1; MsrA act: inactive; MsrA inh: inactive

How did COc1ccccc1NC(=O)C1=C(C)NC(SCC(=O)c2ccccc2)=C(C#N)C1c1ccco1 (centres undefined) do in these assays?
NadD inh: 36; MsrA act: inactive

What do the screens show for `Oc1ccc2ccccc2c1/C=N/Nc1nnc(-c2ncc[nH]2)c2ccccc12`?
rCAG RNA binder: inactive; NadD inh: 51; MsrA act: inactive; MsrA inh: inactive

How did CCN(CC)c1ccc(/C=N/n2c(=S)[nH]nc(C)c2=O)cc1 do in these assays?
rCAG RNA binder: inactive; NadD inh: inactive; MsrA act: inactive; MsrA inh: 4.7

What do the screens show for `c1cc2c(cc1Nc1nc(-c3ccc4c(c3)OCO4)cs1)OCCO2`?
rCAG RNA binder: inactive; NadD inh: 40; MsrA act: inactive; MsrA inh: inactive

How did CCN(c1ccc(OC)cc1)S(=O)(=O)c1nnc(NC(=O)c2ccco2)s1 do in these assays?
rCAG RNA binder: inactive; NadD inh: inactive; MsrA act: inactive; MsrA inh: 4.6

Results for COc1ccc(OC)c(-c2cc(C(=O)Nc3sc4c(c3C#N)CCC(C)C4)c3ccccc3n2)c1 (centres undefined) ?
rCAG RNA binder: inactive; NadD inh: inactive; MsrA act: inactive; MsrA inh: inactive
